Results on five compounds are retold here after PubChem BioAssay.

A short description of experiment [1]: compounds binding Alexa647 anti-His antibody – biochemical, small-molecule microarray, 635 nm fluorescence, artefact control for SMM control protein annotation, primary screen (AID 1128).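 Further: score merges feature fluorescence with signal-to-noise for each printed compound spot.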 Conditions: higher = more signal.
In experiment [2] the test system is Human papillomavirus type 1a E7 protein (residues 1-88). The experiment is described as follows: HPV1a E7 small-molecule binders, primary screen, biochemical, small-molecule microarray, residues 1-88, 635 nm (AID 1129). Conditions: small-molecule microarray binding, fluorescence 635 nm; higher = more signal.
For experiment [3], the target named is Focal adhesion kinase 1 (Homo sapiens) (UniProt Q05397). The experiment is described as follows: PTK2 protein binding on printed compound slides – biochemical, small-molecule microarray, 635/667 nm fluorescence, BSA, DTT, primary screen (AID 1130).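 Further: composite of spot emission at 667 nm and signal to noise over triplicate slides.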 Conditions: 635 nm fluorescence, higher = more signal.
Focal adhesion kinase 1 (Homo sapiens), sequence (Q05397 whole entry, looked up): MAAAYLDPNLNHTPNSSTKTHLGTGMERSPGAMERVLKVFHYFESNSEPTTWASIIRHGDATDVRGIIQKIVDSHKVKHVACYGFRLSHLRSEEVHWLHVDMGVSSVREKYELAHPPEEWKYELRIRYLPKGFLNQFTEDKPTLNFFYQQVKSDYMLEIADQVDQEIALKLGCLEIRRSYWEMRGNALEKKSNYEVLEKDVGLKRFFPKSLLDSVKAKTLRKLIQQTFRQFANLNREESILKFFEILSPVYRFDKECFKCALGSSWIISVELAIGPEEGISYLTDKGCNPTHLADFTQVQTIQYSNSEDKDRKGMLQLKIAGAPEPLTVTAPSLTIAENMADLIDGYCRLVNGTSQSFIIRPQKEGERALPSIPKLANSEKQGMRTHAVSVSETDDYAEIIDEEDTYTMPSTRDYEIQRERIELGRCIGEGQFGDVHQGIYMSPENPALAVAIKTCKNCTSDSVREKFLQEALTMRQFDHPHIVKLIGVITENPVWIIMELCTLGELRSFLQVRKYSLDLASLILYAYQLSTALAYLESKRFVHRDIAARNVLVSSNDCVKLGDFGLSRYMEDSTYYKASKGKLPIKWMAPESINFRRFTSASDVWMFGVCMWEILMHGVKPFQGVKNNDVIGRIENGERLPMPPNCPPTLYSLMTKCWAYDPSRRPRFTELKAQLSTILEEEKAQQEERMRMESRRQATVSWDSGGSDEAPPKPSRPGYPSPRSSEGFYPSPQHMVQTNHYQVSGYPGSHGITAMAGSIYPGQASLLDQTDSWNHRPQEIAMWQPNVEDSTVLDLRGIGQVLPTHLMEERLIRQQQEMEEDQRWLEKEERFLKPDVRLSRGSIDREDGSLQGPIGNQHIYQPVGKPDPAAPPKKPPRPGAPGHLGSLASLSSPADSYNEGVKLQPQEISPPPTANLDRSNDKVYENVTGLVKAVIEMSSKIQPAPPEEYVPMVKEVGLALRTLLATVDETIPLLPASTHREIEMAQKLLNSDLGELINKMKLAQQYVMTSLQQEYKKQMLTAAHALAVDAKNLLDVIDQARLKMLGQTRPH
Experiment [4] has as its system Fibrinogen (Alexa647-labelled). The experiment is described as follows: Alexa647-fibrinogen binding to printed small molecules – biochemical, small-molecule microarray, 635/667 nm fluorescence, artefact control for SMM control-protein annotation, profiling panel (AID 1131).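 Further: z-score merges 667 nm fluorescence with per-spot signal-to-noise over triplicate slides.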 The conditions noted are these: fibrinogen-A647 binding fluorescence, higher = more signal.
The target of experiment [5] is Follistatin (Homo sapiens) (UniProt P19883). Kind of experiment: FST protein binding to printed compounds – biochemical, small-molecule microarray, 635/667 nm fluorescence, primary screen (AID 1132). The conditions noted are these: 635 nm fluorescence, higher = more signal.
Follistatin (Homo sapiens), sequence (P19883 whole entry, looked up): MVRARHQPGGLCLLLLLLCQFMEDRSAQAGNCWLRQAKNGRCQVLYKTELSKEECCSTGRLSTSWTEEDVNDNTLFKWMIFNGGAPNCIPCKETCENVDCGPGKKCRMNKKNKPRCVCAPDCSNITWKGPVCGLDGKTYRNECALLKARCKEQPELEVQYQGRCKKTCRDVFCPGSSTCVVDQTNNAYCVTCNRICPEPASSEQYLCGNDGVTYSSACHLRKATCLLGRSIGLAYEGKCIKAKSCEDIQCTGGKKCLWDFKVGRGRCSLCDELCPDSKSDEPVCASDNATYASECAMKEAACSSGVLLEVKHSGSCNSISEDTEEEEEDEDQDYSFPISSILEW
Experiment [6] concerns the target Fibroblast growth factor 2 (Homo sapiens) (UniProt P09038). Kind of experiment: basic fibroblast growth factor binding to printed compounds – biochemical, small-molecule microarray, 635/667 nm fluorescence, primary screen (AID 1133). The conditions noted are these: FGF2, fluorescence 635/667, higher = more signal.
Experiment [7] is described as follows: JC-1 mitochondrial potential readout, lung cancer cells – cell-based, A549, JC-1 fluorescence, basal, 24 h, 100 nL, profiling panel (AID 1138).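 Further: A549 lung adenocarcinoma cells under basal conditions with no added stimulus; test concentration not given here.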 Conditions: higher = more signal.
The subject of a further experiment is Lefty1. Kind of experiment: Lefty1 protein binding to printed compounds – biochemical, small-molecule microarray, 635/667 nm fluorescence, primary screen (AID 1139). The conditions noted are these: fluorescence 635/667, higher = more signal.
For experiment [8], the system named is wheat germ agglutinin (Triticum aestivum), Alexa647-labelled. The experiment is described as follows: Alexa647-WGA lectin binding to printed small molecules – biochemical, small-molecule microarray, 635/667 nm fluorescence, artefact control for SMM control-protein annotation, profiling panel (AID 1140).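 Further: score merges 667 nm feature emission with signal to noise over triplicate slides.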 Conditions: WGA-A647 binding, 635 nm fluorescence, higher = more signal.

The target in experiment [9] is Luciferin 4-monooxygenase (Photinus pyralis) (UniProt P08659). Kind of experiment: inhibition of purified Photinus pyralis luciferase – biochemical, luminescence, purified enzyme, 2006 set, primary screen (AID 1141).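 Further: cell-free assay with purified firefly luciferase at 100 ng per well in PBS; test concentration not given here.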 The conditions noted are these: purified firefly luciferase, SteadyGlo luminescence, 30 min; higher = more signal, called active from +8 up or from −8 down.
Luciferin 4-monooxygenase (Photinus pyralis), sequence (P08659 whole entry, looked up): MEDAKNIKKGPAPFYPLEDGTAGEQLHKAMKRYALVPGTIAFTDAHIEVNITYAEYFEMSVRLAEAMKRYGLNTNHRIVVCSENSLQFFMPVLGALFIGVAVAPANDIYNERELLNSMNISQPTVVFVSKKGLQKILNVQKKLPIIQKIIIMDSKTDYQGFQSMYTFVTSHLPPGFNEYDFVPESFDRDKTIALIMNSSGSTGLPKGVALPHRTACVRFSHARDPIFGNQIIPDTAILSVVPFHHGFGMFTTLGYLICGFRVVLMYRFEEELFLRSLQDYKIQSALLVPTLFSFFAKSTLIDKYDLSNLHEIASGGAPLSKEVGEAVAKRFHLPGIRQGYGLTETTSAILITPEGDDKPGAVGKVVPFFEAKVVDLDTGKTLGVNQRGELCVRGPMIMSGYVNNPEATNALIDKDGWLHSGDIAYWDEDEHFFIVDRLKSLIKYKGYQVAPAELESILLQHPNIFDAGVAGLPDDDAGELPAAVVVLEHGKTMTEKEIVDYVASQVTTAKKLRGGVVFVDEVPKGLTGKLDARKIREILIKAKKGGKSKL

The subject of experiment [10] is Wnt5a (protein binding on small-molecule microarray). The experiment is described as follows: small molecules binding Wnt5a protein – biophysical, small-molecule microarray, 635/667 nm fluorescence, primary screen (AID 1142).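 Further: fluorescence read at 667 nm with signal to noise per printed feature.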 Conditions: 635 nm fluorescence, higher = more signal.
Experiment [11] is described as follows: ATP-based viability of Huh7 replicon cells – cell-based, CellTiter-Glo luminescence, basal, 48 h, cytotoxicity control for HCV replication inhibitor project, primary screen (AID 1143).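 Further: Huh7 hepatoma cells carrying a hepatitis C replication reporter with no stimulus; test concentration not given here.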 The conditions noted are these: higher = more signal, called active from +8 up or from −8 down. (Replicon systems follow genome replication, usually without infectious particles.)

Experiment [12] can be described thus: Pseudomonas biofilm growth suppression – PAO1 strain, BacTiter-Glo luminescence, LB-PBS, primary screen (AID 1144). Conditions: P. aeruginosa PAO1 biofilm, 12 h, higher = more signal.
Experiment [13] is described as follows: basal CRE-LacZ reporter activity in PC12 – cell-based, unstimulated, primary screen (AID 1145). The conditions noted are these: no forskolin, luminescence, 4.5 h, higher = more signal, called active from +8 up or from −8 down.
Experiment [14] is described as follows: forskolin-driven CRE-LacZ activity in PC12 – cell-based, CRE-LacZ reporter, forskolin-stimulated, primary screen (AID 1146).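 Further: PC12 cells with 6xCRE LacZ reporter stimulated by forskolin 10 µM; beta-galactosidase reporter signal reflecting CREB driven transcription.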 Conditions: luminescence, 4.5 h, higher = more signal, called active from +8 up or from −8 down.
In experiment [15] the target is Streptavidin (Streptomyces avidinii) (UniProt P22629). Kind of experiment: compounds binding control protein streptavidin – biophysical, small-molecule microarray, 635/667 nm fluorescence, artefact control for SMM compound annotation, primary screen (AID 1147).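 Further: signal reflects streptavidin binding to arrayed compounds as a control protein.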 Conditions: higher = more signal.
Streptavidin (Streptomyces avidinii), sequence (P22629 whole entry, looked up): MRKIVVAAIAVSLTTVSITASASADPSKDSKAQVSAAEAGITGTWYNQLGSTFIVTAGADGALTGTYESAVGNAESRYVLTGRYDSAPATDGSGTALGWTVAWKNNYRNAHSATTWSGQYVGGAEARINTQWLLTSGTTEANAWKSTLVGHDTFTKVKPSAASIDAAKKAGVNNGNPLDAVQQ
A short description of experiment [16]: probe aInhba binding on compound microarray – biochemical, small-molecule microarray, 635/667 nm fluorescence, primary screen (AID 1148).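 Further: score merges 667nm spot fluorescence with signal-to-noise for antibody binding to printed compounds.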 Conditions: higher = more signal.
Experiment [17] has as its target Torsin-1A (Homo sapiens) (UniProt O14656). Kind of experiment: TOR1A wild-type binding on microarray – cell lysate, small-molecule microarray, lysate, 635/667 nm, primary screen (AID 1149). The conditions noted are these: COS7 hTOR1A-WT lysate, 635 nm fluorescence, higher = more signal.
The target is the same in experiment [18]. The experiment is described as follows: torsin A mutant lysate binding on microarrays – cell lysate, small-molecule microarray, COS7 lysate, 635/667 nm fluorescence, primary screen (AID 1150).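 Further: score pools 667 nm emission and signal to noise measuring lysate protein binding.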 The conditions noted are these: COS7 hTOR1A mutant lysate, 635 nm fluorescence, higher = more signal.
Experiment [19] deals with Sonic hedgehog protein (Shh). The experiment is described as follows: Sonic hedgehog microarray binding compounds – biochemical, small-molecule microarray, 635/667 nm fluorescence, primary screen (AID 1151).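 Further: Shh protein binding to compounds spotted on small-molecule microarray slides; score combines spot fluorescence intensity with signal-to-noise across triplicate slides.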 The conditions noted are these: 635 nm fluorescence, higher = more signal.

Calls of active or inactive are those of the source. Unless noted, how the calls were made is not given here.

Torsin-1A (Homo sapiens), sequence (O14656 whole entry, looked up): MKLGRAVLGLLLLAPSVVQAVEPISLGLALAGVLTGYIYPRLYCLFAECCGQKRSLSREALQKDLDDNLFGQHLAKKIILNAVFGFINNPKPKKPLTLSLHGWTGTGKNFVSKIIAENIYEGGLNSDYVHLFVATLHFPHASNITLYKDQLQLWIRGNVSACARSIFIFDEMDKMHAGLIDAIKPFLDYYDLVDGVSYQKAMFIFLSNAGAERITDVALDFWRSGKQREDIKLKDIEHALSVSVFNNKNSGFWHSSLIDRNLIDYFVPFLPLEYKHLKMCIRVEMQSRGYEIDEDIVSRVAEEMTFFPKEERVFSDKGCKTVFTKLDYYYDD
Fibroblast growth factor 2 (Homo sapiens), sequence (P09038 whole entry, looked up): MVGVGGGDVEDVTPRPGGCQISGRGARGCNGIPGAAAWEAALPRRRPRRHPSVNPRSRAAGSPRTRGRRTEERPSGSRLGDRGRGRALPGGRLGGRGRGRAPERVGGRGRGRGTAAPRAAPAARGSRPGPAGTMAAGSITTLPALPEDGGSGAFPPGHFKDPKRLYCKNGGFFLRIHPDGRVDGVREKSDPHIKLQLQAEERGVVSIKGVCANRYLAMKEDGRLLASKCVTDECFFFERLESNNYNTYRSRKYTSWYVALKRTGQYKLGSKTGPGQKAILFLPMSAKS

In the case of `O=C1O[C@@H](c2ccccc2)[C@@H](c2ccccc2)N2[C@@H](c3ccccc3OCCO)[C@]3(C(=O)Nc4ccc(C#CCCO)cc43)[C@@H](C(=O)N3CCN(c4ncccn4)CC3)[C@H]12`, the composite z-score was 1.72 in experiment [1]; 1.19 in experiment [2]; 0.747 in experiment [3]; 0.946 in experiment [4]; 0.389 in experiment [5]; -0.0344 in [6]. Also, the composite z-score in the experiment with Lefty1 was 0.081; in experiment [8], 0.65; in experiment [10], 0.174; in [15], 0.139; in [16] it was -0.0448; with Torsin-1A (Homo sapiens) [17], -0.566. The values for the composite z-score (in the experiment with Torsin-1A (Homo sapiens) [18]; in [19]) were 0.224 and -0.105, respectively. For the same compound, the z-score is 0.679 in experiment [7]; 0.27 (inactive) in experiment [9]; -2.33 (inactive) in experiment [11]; 0.608 (inactive) in experiment [12]; 0.478 (inactive) in [13]; 2.99 (inactive) in experiment [14].

Turning to `C=CCN1C(=O)[C@@]2(O[C@@H](CCO)[C@H]([Si](C)(C)c3ccc(OC)cc3)[C@H]2C)c2cc(N3C(=O)c4ccccc4Oc4ccccc43)ccc21`, the composite z-score worked out at 0.939 in experiment [1]; 0.551 in experiment [2]; 0.17 in [3]; 0.485 in experiment [4]; 0.144 in [5]; 0.675 in experiment [6]. For the same compound, the composite z-score was 0.24 in the experiment with Lefty1; 0.615 in [8]; 0.485 in experiment [10]; 0.031 in [15]; -0.102 in experiment [16]; -0.331 with Torsin-1A (Homo sapiens) [17]. Moreover, the composite z-score in the experiment with Torsin-1A (Homo sapiens) [18] is -0.0355; in experiment [19], 0.23. In addition, the z-score is 0.00401 in experiment [7]; -1.49 (inactive) in experiment [9]; -7.93 (inactive) in [11]; -1.4 (inactive) in experiment [12]; 18.4 (active) in experiment [13]; -3.87 (inactive) in [14].

Regarding `CCOC(=O)C[C@H]1[C@H](OC(=O)c2ccccc2-c2ccccc2)[C@@H](NC(=O)c2ccc3ccccc3n2)c2cc(OCCCO)ccc2N1C(=O)c1ccc2ccccc2n1`, the composite z-score in [1] was found to be 1.22; in experiment [2], 0.374; in [3], 0.281; in experiment [4], 0.74; in experiment [5] it was 0.474; in [6], 0.202. In addition, the composite z-score is 0.659 with Lefty1; 0.0363 in [8]; 0.191 in experiment [10]; 1.07 in experiment [15]; -0.117 in experiment [16]; -0.137 with Torsin-1A (Homo sapiens) [17]. The composite z-score with Torsin-1A (Homo sapiens) [18] is -0.184; in experiment [19], 0.389. Also, the z-score in experiment [7] is 0.481; in experiment [9], 0.761 (inactive); in experiment [11], -0.688 (inactive); in experiment [12], -1.37 (inactive); in [13], 1.22 (inactive); in experiment [14], 0.305 (inactive).

As for `CC(C)(C)N1CC=CC23O[C@@H]4C=CCOC(=O)[C@@H]4[C@H]2C(=O)N(CCCO)[C@@H]3C1=O` (stereo not given in full), the composite z-score in experiment [1] is -1.08; in experiment [2], -1.21; in [3], -0.595; in experiment [4] it was -1.79; in experiment [5], -1.79; in experiment [6], -1.28. Moreover, the composite z-score was -1.34 in the experiment with Lefty1; -1.13 in experiment [8]; -0.56 in experiment [10]; -1.48 in experiment [15]; -0.317 in experiment [16]; 0.213 with Torsin-1A (Homo sapiens) [17]. Further, the composite z-score with Torsin-1A (Homo sapiens) [18] is -0.0267; in experiment [19] it was -0.471. Further, the z-score in [7] is -0.908; in experiment [9], -0.11 (inactive); in experiment [11], -1.97 (inactive); in experiment [12], 0.0204 (inactive); in experiment [13], 0.321 (inactive); in [14], 0.0029 (inactive).

For the compound `[N-]=[N+]=NCc1ccccc1[C@H]1OC(c2ccc(OCCCO)cc2)=N[C@@]1(CCS(=O)(=O)c1ccccc1)C(N)=O`, the composite z-score in experiment [1] came to 2.08; in experiment [2] it was 1.18; in experiment [3], 0.238; in experiment [4], 1; in [5], 1.18; in experiment [6], 1.26. Also, the composite z-score was -0.456 in the experiment with Lefty1; 1.16 in [8]; 0.524 in experiment [10]; 1.8 in experiment [15]; 0.182 in [16]; 1.87 in the experiment with Torsin-1A (Homo sapiens) [17]. The composite z-score in the experiment with Torsin-1A (Homo sapiens) [18] is 1.76; in experiment [19], -0.384. Besides, the z-score was -1.14 in experiment [7]; -3.95 (inactive) in experiment [9]; -0.0602 (inactive) in experiment [11]; 0.456 (inactive) in [12]; -0.678 (inactive) in [13]; 0.237 (inactive) in experiment [14].
